Records with an inconclusive call do not appear. A number with no mark means an inactive call. The source made the active and inactive calls. Calls come from the whole dose curve; as a rule, active = well fitted cell-killing curve with a large enough effect; inconclusive = small, poorly fitted or top-dose-only effect, or effect the other way; inactive = no such curve, though single readings can be large or run the other way.

The values below come from PubChem BioAssay (NCATS).
Potency is the fitted concentration of half-maximal effect.

A short description of this assay: Quantitative High-Throughput drug screen in 47 multiple myeloma cell lines against the NCATS MIPE library collection: FR4_PLB cell viability assay (AID 1918924; note: nearly all actives have a fitted effect of over 35% in size). The conditions noted are these: FR4_PLB myeloma cells viability, CellTiter-Glo ATP, 48 h; series mostly up to 45.8 µM; viability (% of DMSO control): at the top concentration. The text has this:
PI: Beverly A. Mock Ph.D.
Laboratory of Cancer Biology and Genetics,
Center for Cancer Research, National Cancer Institute,
National Institute of Health, Bethesda, Maryland
Drug resistance and disease progression are common in multiple myeloma (MM) patients, underscoring the need for new therapeutic combinations. […] We hypothesized that effective combinations would reduce MYC expression and enhance p16 activity. […] These preclinical data identify potentially useful drug combinations for evaluation in drug-resistant MM and reveal potential mechanisms of combined drug sensitivity.
Described herein is the primary MIPE qHTS used to cherrypick compounds. Validated compounds were then further tested for potential synergistic activiy.
[1] Peat TJ, Gaikwad SM, Dubois W, Gyabaah-Kessie N, Zhang S, Gorjifard S, Phyo Z, Andres M, Hughitt VK, Simpson RM, Miller MA, Girvin AT, Taylor A, Williams D, D'Antonio N, Zhang Y, Rajagopalan A, Flietner E, Wilson K, Zhang X, Shinn P, Klumpp-Thomas C, McKnight C, Itkin Z, Chen L, Kazandijian D, Zhang J, Michalowski AM, Simmons JK, Keats J, Thomas CJ, Mock BA. Drug combinations identified by high-throughput screening promote cell cycle transition and upregulate Smad pathways in myeloma. Cancer Lett. 2023 Aug 1;568:216284. doi: 10.1016/j.canlet.2023.216284. Epub 2023 Jun 24. PMID: 37356470; PMCID: PMC10408729.
SEQUENCE No. (e.g., 1, 2, 3, etc.); […] (e.g., Cells, Incubation, Reagent, etc.); VALUE and DESCRIPTION.
1; Cells; 5 uL; white, solid bottom 1536-well Greiner assay plate.
2; Compounds; 23 nL; Kalypsis pin tool (Wako USA) equipped with a 1536-well pin head to transfer to the assay plates.
3; Incubation; 48 hours; 37C incubation.
4; Reagent;5uL; CellTiter Glo (Promega).
5; Detector; 425V; Luminescence; Viewlux PerkinElmer.
NOTES (numbers refer to Sequence numbers above)
1. The cell-based screening methods employed in this study were like those previously published. Briefly, the corresponding myeloma cell lines were screened in 1,536-well plates with 500 cells, 5-uL per well for inhibition of cell viability (assessed by measuring ATP levels with CellTiterGlo).
2. NCATS MIPE 4.0 library of approved and investigational drugs were added using the Kalypsis pin tool. Wells treated with DMSO only for 100% viability and media only wells for 0% viability were used as controls.
3. The assay plates were covered and incubated for 48 hours in a 37C, 5% CO2 incubator with controlled humidity.
4. After 48 hours, CellTilter-GloTM luminescent substrate mix (Promega) reagent was added to the assay plate and plates we incubated for 5 min at room temperature.
5. Signal was measured as median relative luminescence units on a ViewLux (PerkinElmer) multiplate reader.
[1] Heske CM, Davis MI, Baumgart JT, Wilson K, Gormally MV, Chen L, Zhang X, Ceribelli M, Duveau DY, Guha R, Ferrer M, Arnaldez FI, Ji J, Tran HL, Zhang Y, Mendoza A, Helman LJ, Thomas CJ. Matrix Screen Identifies Synergistic Combination of PARP Inhibitors and Nicotinamide Phosphoribosyltransferase (NAMPT) Inhibitors in Ewing Sarcoma. Clin Cancer Res. 2017 Dec 1;23(23):7301-7311. doi: 10.1158/1078-0432.CCR-17-1121. Epub 2017 Sep 12. PMID: 28899971; PMCID: PMC6636827.
On the technique in general: Cellular ATP, detected with luciferase, serves as a proxy for viable cell number.
Take `Cc1csc(-c2nnc(Nc3ccc(Oc4ncccc4-c4ccnc(N)n4)cc3)c3ccccc23)c1`: the Potency was 16.6 µM (active).

On to `O=c1cc(-c2ccc(O)c(O)c2)oc2cc(O)cc(O)c12`, for which the “viability (% of DMSO control)” value is 116%.

`Clc1ccc(C2(c3ccc(-c4cn[nH]c4)cc3)CCNCC2)cc1`: the Potency is 20.9 µM (active). Regarding `CCNC(=O)[C@H]1O[C@@H](n2cnc3c(N)nc(NCCc4ccc(CCC(=O)O)cc4)nc32)[C@H](O)[C@H]1O`, the “viability (% of DMSO control)” value was 108%.

In the case of `O=c1[nH]nc(OCCCc2ccc(Cl)cc2)c(NCc2cccnc2)c1Br`, the Potency is 16.6 µM (active). Consider `CC(C)c1c(C(=O)Nc2ccccc2)c(-c2ccccc2)c(-c2ccc(F)cc2)n1CC[C@H](O)C[C@@H](O)CC(=O)O`, for which the Potency was 14.8 µM (active). On the same count and under the same terms, for `COc1c(C)c2c(c(O)c1CC=C(C)CCC(=O)OCCN1CCOCC1)C(=O)OC2` the value was 5.26 µM (active). With `NCc1c[nH]c(=S)n1[C@H]1CCc2c(F)cc(F)cc2C1`, the Potency is 14.8 µM (active). Still for that read-out and setting: for `Nc1ncnc2c1c(-c1cccc(OCc3ccccc3)c1)cn2C1CC(CN2CCC2)C1` (stereo not given) the value was 16.6 µM (active). In the case of `CC(C)(OCc1nn(Cc2ccccc2)c2ccccc12)C(=O)O`, the “viability (% of DMSO control)” value was 101%. Regarding `C[C@H]1O[C@@H](n2cc(F)c(=O)[nH]c2=O)[C@H](O)[C@H]1O`, the “viability (% of DMSO control)” value was 88%. On to `O=C1CCCC(=O)C1C(=O)c1ccc(C(F)(F)F)cc1[N+](=O)[O-]`, for which the “viability (% of DMSO control)” value was 108%. For the molecule `OCCn1cc(-c2ccc3c(c2)CCC3=NO)c(-c2ccncc2)n1`, the “viability (% of DMSO control)” value was 105%. With `O=C(c1ccc(F)c(F)c1Nc1ccc(I)cc1F)N1CC(O)([C@H]2CCCCN2)C1`, the Potency was 20.9 µM (active). `CN1CCN(c2ncc(-c3cc(Cl)cc(Cl)c3Cl)c(N)n2)CC1`: the “viability (% of DMSO control)” value was 123%. The same measure, in the same setting: for `O=C(O)C1=NC(C(=O)O)CC(C=CN2c3cc(O)c(OC4OC(CO)C(O)C(O)C4O)cc3CC2C(=O)O)=C1` (stereo not given) the value was 129%. As to `N#CC1(c2cccc(C(=O)Nc3cc(Oc4ccc5nc(NC(=O)C6CC6)sc5n4)ccc3F)c2Cl)CC1`, the Potency was 10.5 µM (active). Take `COC(=O)[C@H](c1ccccc1Cl)N1CCc2sccc2C1`: the “viability (% of DMSO control)” value is 119%. As to `CO[C@H]1C=CO[C@@]2(C)Oc3c(C)c(O)c4c(O)c(c(C=NN5CCN(C)CC5)c(O)c4c3C2=O)NC(=O)C(C)=CC=C[C@H](C)[C@H](O)[C@@H](C)[C@@H](O)[C@@H](C)[C@H](OC(C)=O)[C@H]1C`, the “viability (% of DMSO control)” value was 131% [at 15.3 µM]. In the case of `O=C1NC(=O)C(=Cc2ccc(-c3ccc(F)cc3O)o2)S1`, the “viability (% of DMSO control)” value was 96.8%.

With `C[C@]12CC[C@@H]3c4ccc(O)cc4CC[C@H]3[C@H]1[C@@H](O)[C@@H](O)[C@H]2O`, the “viability (% of DMSO control)” value is 141%. Still for that read-out and setting: next, `CN1CC(=O)N2C(Cc3c([nH]c4ccccc34)[C@H]2c2ccc3c(c2)OCO3)C1=O` (stereo not given in full): 105%; `CC(C)C[C@@H](N)[C@H](O)C(=O)N[C@H](C(=O)N[C@H](C(=O)N[C@@H](CC(=O)O)C(=O)O)C(C)C)C(C)C`: 125%. In the case of `CN(C)c1ccccc1CN1CCCN(Cc2ccccc2N(C)C)C1c1ccncc1`, the Potency is 18.7 µM (active). Regarding `COc1ccc(-c2cc(=O)c3c(O)cc(O[C@@H]4O[C@H](CO[C@@H]5O[C@@H](C)[C@H](O)[C@@H](O)[C@@H]5O)[C@@H](O)[C@H](O)[C@@H]4O)cc3o2)cc1O`, the “viability (% of DMSO control)” value is 124%. The same measure, in the same setting: next, `NC(=O)c1ccc(N(C(N)=O)c2c(F)cccc2F)nc1-c1ccc(F)cc1F`: 125%; `CC[C@H]1OC(=O)[C@H](C)[C@@H](O[C@H]2C[C@@](C)(OC)[C@@H](O)[C@H](C)O2)[C@H](C)[C@@H](O[C@@H]2O[C@H](C)C[C@H](N(C)C)[C@H]2O)[C@](C)(O)C[C@H](C)C(=NOCOCCOC)[C@H](C)[C@@H](O)[C@]1(C)O`: 89.1%; `CCn1c(-c2nonc2N)nc2cncc(CNC3CCNCC3)c21`: 118%. Same read-out and setting: for `CCCCC[C@H](O)C=C[C@H]1[C@H](O)CC(=O)[C@H]1CCCCCCC(=O)O` the value was 114%. As for `CC1(C)C(N(O)C(=O)Nc2ccc(Cl)cc2)N(c2ccc(Cl)cc2)C(=O)N1CC(=O)NN=CC=Cc1ccc([N+](=O)[O-])o1` (stereo not given), the Potency is 13.2 µM (active).

With `O=C1NC(=O)C(c2cnc3ccccn23)=C1c1cn2c3c(cccc13)CN(C(=O)N1CCOCC1)CC2`, the Potency is 0.0053 µM (active). In the case of `CC=C1C2C=C(C)CC1(N)c1ccc(=O)[nH]c1C2` (stereo not given), the “viability (% of DMSO control)” value is 122%. Turning to `CCC(=C(c1ccc(O)cc1)c1ccc(OCCNC)cc1)c1ccccc1`, the Potency was 26.4 µM (active).

With `COc1ccc(Cn2ccc3ccc(C(=O)NO)cc32)cc1`, the “viability (% of DMSO control)” value is 102%. In the case of `CCOC(=O)[C@@H](N)CCC(=O)N[C@@H](CSCc1ccccc1)C(=O)N[C@@H](C(=O)OCC)c1ccccc1`, the “viability (% of DMSO control)” value is 118%. As to `O=c1[nH]c(=O)n([C@H]2C[C@@H](O)[C@@H](CO)O2)cc1C(F)(F)F`, the “viability (% of DMSO control)” value is 118%. Regarding `CC[C@H](C)C(=O)O[C@H]1C[C@H](O)C=C2C=C[C@H](C)[C@H](CC[C@@H](O)C[C@@H](O)CC(=O)O)[C@H]21`, the “viability (% of DMSO control)” value is 108%.

For the molecule `O=C1CN2Cc3c(ccc(Cl)c3Cl)N=C2N1`, the “viability (% of DMSO control)” value was 82.4%. Take `NC(=O)c1ncn([C@@H]2O[C@H](CO)[C@@H](O)[C@@H]2O)n1`: the “viability (% of DMSO control)” value is 144%. The same measure, in the same setting: next, `NS(=O)(=O)c1cc(Cl)c(Cl)c(S(N)(=O)=O)c1`: 116%.
